Structures are written as SMILES. Hit rate of the full screen: of about 52,000 compounds, about 4,300 (8.3%) were called active. No stated cut-off is given here; in the data, active means survival mostly below about 52% (no sharp cut-off); inactive means mostly above about 56%. The list comes from a sample in which actives are over-represented; it also holds similar structures and randomly drawn compounds.

The test system of this assay is DeltatarO mutant. The assay can be described thus: S. aureus survival, RN4220 and DeltatarO strains – OD600, teichoic acid synthesis inhibitors, primary screen (AID 463173). The following applies: S. aureus RN4220 wild type/DeltatarO growth, OD600, 18 h, hits give low values, screened at 18.75 µg/mL (by protocol).
Regarding `Cc1c(Cl)cccc1NC(=O)CN1C(=O)COc2ccc(S(=O)(=O)Nc3ccccc3)cc21`, the survival was 60% (inactive).
Consider `NC(=O)Cn1c(-c2nonc2N)nc2ccccc21`, for which the survival was 62% (active).
Regarding `CC(C)c1ccc(NC(c2nnc(-c3ccccc3)o2)c2ccc(F)cc2Cl)cc1` (configuration not stated), the survival was 84% (inactive).
Take `C/C(=N\NC(N)=O)C1CC(Cc2ccccc2)C(=O)O1` (configuration not stated): the survival was 57% (inactive).
On to `COC(=O)N1N=C(c2ccccc2)CC1(O)C(F)(F)F` (configuration not stated), for which the survival was 85% (inactive).
Take `Cc1ccc(CNCc2c(C(=O)O)n(Cc3ccccc3C)c3cc(C)ccc23)cc1`: the survival was 67% (inactive).
Regarding `CCOc1cc(-c2ccc(OC(=O)c3ccc(C)cc3)c(OC)c2)cc(=O)c2c(C)oc(C)c12`, the survival is 99% (inactive).
Then `CN(Cc1ccco1)S(=O)(=O)c1nnc(NC(=O)c2cccc(Cl)c2)s1`, with 5% (active).
Regarding `CCOC(=O)C1CCN(C(=O)c2ccccc2N(C)S(C)(=O)=O)CC1`, the survival is 107% (inactive).
Then `Cc1nc2ccn(Cc3cccs3)c(=O)c2cc1C(=O)Nc1ccccc1`, with 84% (inactive).
The same measure for `CC(=O)c1ccc(N2CCN(c3ncnc4c3c(-c3ccccc3)cn4-c3ccc(Cl)cc3)CC2)cc1`: 91% (inactive); for `CCOc1ccc(C(=O)NCCc2csc(-c3cccnc3)n2)cc1`: 81% (inactive); for `CC(=O)c1cccc(NC(=O)c2nc3ccccc3nc2N2CCCCC2)c1`: 71% (inactive).
Turning to `Cc1cccc(N2CCN(c3nc4ccc(C(=O)c5ccccc5)cc4n4cnnc34)CC2C)c1` (configuration not stated), the survival is 76% (inactive).
For the compound `Cc1c(C(=O)Nc2ccc(F)c(C(F)(F)F)c2)sc2nc(-c3ccccc3)cn12`, the survival is 105% (inactive).
Consider `Cc1ccc2onc(CNC(=O)NCc3cccc(Cl)c3)c2c1`, for which the survival was 72% (inactive).
With `Cc1cccc(NC(=O)Cn2nc(N3CCN(c4ccccc4)CC3)ccc2=O)c1C`, the survival is 87% (inactive).
As to `CCOC(=O)N1CCN(Cc2nc3cc(NC(=O)c4ccccc4Cl)ccc3n2C(C)C)CC1`, the survival was 70% (inactive).
Then `Cc1cccc(CCNc2ncnc3onc(-c4ccc(Cl)cc4)c23)c1`, with 33% (active); and `Cc1ccc(CNC(=O)CSCc2nc(-c3cccc(C)c3)oc2C)cc1`, with -5% (active); and `CCOC(=O)c1ccc(NC(=O)c2cnn(-c3ccc(C)cc3C)c2C2CCN(C(=O)OC(C)(C)C)CC2)cc1`, with 93% (inactive).
With `Cc1cc(-c2ccc(S(=O)(=O)Nc3cccc(Cl)c3C)cc2)on1`, the survival was 94% (inactive).
As to `O=C(NCCS(=O)(=O)N1CCN(c2ccc(F)cc2)CC1)c1cc(=O)c2ccccc2o1`, the survival was 94% (inactive).
With `CCN(CC)c1nc(-c2ccccc2)nc2ccccc12`, the survival was 86% (inactive).
The same measure for `COC(=O)c1ccc(N2C(=O)c3ccc(N)cc3C2=O)cc1`: 73% (inactive).
In the case of `Cc1ccc(Nc2c(-c3ccc(C)cc3)nc3c(C)cccn23)cc1`, the survival was 9% (active).
The same measure for `CCC1CCCCN1C(=O)Cn1c(=O)n(CCCCCC(=O)NCc2ccc(F)cc2)c(=O)c2sccc21` (configuration not stated): 170% (inactive).
For the compound `CCOC(=O)/C(C#N)=C\C1=C(N2CCCC2)CC(C)(C)OC1`, the survival is 91% (inactive).
In the case of `O=C1CC(c2nc(-c3cccc(Cl)c3)no2)CN1c1ccc2c(c1)OCCO2` (configuration not stated), the survival was 144% (inactive).
Take `Cc1nnc(SCc2ccccc2Cl)c2cc3occc3n12`: the survival is 74% (inactive).
On to `Clc1cccc(CNNc2nc(N3CCCCC3)nc(N3CCCCC3)n2)c1`, for which the survival is 98% (inactive).
Turning to `CCOc1ccccc1-c1noc(CCCC(=O)Nc2cccc(C(F)(F)F)c2)n1`, the survival was 61% (inactive).
Take `O=C(CCC(=O)N1CCSc2ccccc21)NCc1ccccc1Cl`: the survival is 70% (inactive).
Then `CCOC(=O)c1c(C)[nH]c(CCC(=O)NCc2cccc(C)c2)c1C`, with 70% (inactive); and `CCN(CC)N=Nc1ccc(S(=O)(=O)N2CCSC2C(=O)O)cc1` (configuration not stated), with 103% (inactive).
On to `CCc1ccc(S(=O)(=O)Nc2ccc(-c3ccc(N4CCCCCC4)nn3)cc2)cc1`, for which the survival was 95% (inactive).
On to `CCN(CC)c1ccc(-n2nc3cc(C)c(NC(C)=O)cc3n2)cc1`, for which the survival is 92% (inactive).
Take `COc1ccc(C(=O)N2CC(=O)Nc3ccc(Br)cc3C2c2ccc(F)cc2)cc1OC` (configuration not stated): the survival is 48% (inactive).
In the case of `O=C(Nc1ccc(F)cc1)C1CCN(c2nc3ccccc3n3cccc23)CC1`, the survival was 75% (inactive).
Then `CC(=O)OCc1cnc(C)c2oc(=O)c(C(=O)Nc3ccc(C)cc3Cl)cc12`, with 128% (inactive); and `Cc1ccc(OCC(O)Cn2c(=N)n(CCN3CCCCC3)c3ccccc32)cc1` (configuration not stated), with 36% (active).
Consider `Cc1ccc(C(=O)Nc2ccc3oc(-c4ccc(C(C)(C)C)cc4)nc3c2)cc1`, for which the survival was 70% (inactive).
With `Cc1ccc2c(c1)c1c(c(=O)n(-c3ccccc3C)c(=O)n1Cc1ccccc1F)n2C`, the survival is 73% (inactive).
As for `CCCCC(=O)Nc1cccc(-c2nc3ccccc3s2)c1`, the survival was 41% (active).
As for `COc1ccccc1NC(=O)c1cc(S(=O)(=O)N(C)C2CCCCC2)ccc1F`, the survival was 85% (inactive).
Turning to `CCc1ccc(-c2nc3cc(NC(=O)c4ccc(C)c(C)c4)ccc3o2)cc1`, the survival is 151% (inactive).
Consider `N#Cc1c(/N=C/c2cccnc2)sc2c1CCC2`, for which the survival is 100% (inactive).
Turning to `Cc1ccccc1NC(=O)Cn1c(=O)n(Cc2ccc3c(c2)OCO3)c(=O)c2ccccc21`, the survival is 97% (inactive).
As for `CCS(=O)(=O)NCC(c1ccco1)N1CCN(c2ccc(OC)cc2)CC1` (configuration not stated), the survival is 91% (inactive).
Turning to `O=C(Nc1cccc(-c2nc3ccccc3o2)c1)c1ccc(-c2ccc(Br)cc2)o1`, the survival was 39% (active).
On to `Cc1ccc(-c2cn3c(n2)sc2cc(C(=O)NC4CCCCC4)ccc23)cc1`, for which the survival was 68% (inactive).
As to `Cc1cc(C)cc(OCCn2c(CCNC(=O)C3CCCCC3)nc3ccccc32)c1`, the survival is 92% (inactive).
For the compound `COc1cccc(C(=O)Nc2ccc3nc(SCCOc4ccccc4)sc3c2)c1`, the survival was 75% (inactive).
The same measure for `Cc1cc2nc(-c3ccc(Br)cc3)cc(C(F)(F)F)n2n1`: 37% (active).
With `COc1ccc(N(CC(=O)Nc2ccc(Cl)cc2C)S(=O)(=O)c2ccccc2)c(OC)c1`, the survival was 113% (inactive).
With `CCOc1ccc(C(=O)Nc2c(C(=O)Nc3ccccc3OC)oc3ccccc23)cc1OCC`, the survival is 65% (inactive).
Then `COCCCNC(=O)c1ccc2c(c1)N(Cc1ccccc1F)C(=O)c1ccccc1S2=O` (configuration not stated), with 83% (inactive).
Regarding `COc1ccccc1OCCn1c(NC(=O)c2ccc(Cl)cc2)nc2ccccc21`, the survival was 45% (active).
Take `COc1ccc(CNC(=O)c2ccc(N3CCCC3)c(NC(=O)NCc3ccc(F)cc3)c2)cc1`: the survival was 93% (inactive).
As to `COc1ccc(NC(=O)CCCn2c(=O)c3cccn3c3cccnc32)cc1Cl`, the survival was 87% (inactive).
In the case of `CCOC(=O)CC(=O)CSc1nc2ccsc2c(=O)n1Cc1ccccc1`, the survival is 118% (inactive).
As to `CCN(CC)Cn1nc(-c2ccccc2Cl)oc1=S`, the survival is 77% (inactive).
Take `CC(C)C(=O)N1CCC(CN=CC2=C(O)CC(C)(C)CC2=O)CC1`: the survival is 52% (active).
On to `Cc1ccc(S(=O)(=O)N2CCc3cc(C(=O)Nc4c(F)cccc4F)ccc32)cc1`, for which the survival is 64% (inactive).
In the case of `CCOc1cc(C(=O)Nc2ccc3c(c2)n(C)c(=O)c(=O)n3C)cc(OCC)c1OCC`, the survival was 84% (inactive).
For `O=C1c2[nH]nc(-c3ccc(F)cc3)c2C(c2ccccc2F)N1c1ccccc1` (configuration not stated), the survival is 10% (active).
Turning to `COC(=O)c1cc2sc(C)cc2n1Cc1ccccc1`, the survival is 95% (inactive).
`CC(C)c1ccc(S(=O)(=O)NCc2nc3cccnc3n2Cc2ccc(F)cc2)cc1`: the survival was 88% (inactive).
Regarding `CCOc1ccc(N2CC(NC(=O)c3ccc(S(=O)(=O)N4CCCCC4)cc3)CC2=O)cc1` (configuration not stated), the survival was 79% (inactive).
Then `COc1cccc(N2CCN(C(=O)Cn3c(-c4cccs4)cc4ccccc43)CC2)c1`, with 104% (inactive).
Then `Nc1ncc(S(=O)(=O)NCc2ccccc2)cn1`, with 70% (inactive); and `Cc1ccc(CNC(=O)CSC2=Nc3ccccc3C3=NC(C)C(=O)N23)cc1` (configuration not stated), with 71% (inactive).
Take `Cc1ccc2nc(NC(=O)CSc3cc(C)[nH]c(=O)n3)sc2c1`: the survival is 79% (inactive).
The same measure for `CCCC(=O)Nc1nc2c(s1)CC(C(C)(C)C)CC2` (configuration not stated): 14% (active).
With `Cc1cccc(C(=O)OCc2cc(=O)n3nc(-c4cccs4)sc3n2)c1`, the survival is 101% (inactive).
On to `Cc1cc(C)c2nc(N(Cc3cccnc3)C(=O)Cc3ccccc3)sc2c1`, for which the survival is 79% (inactive).
In the case of `COc1ccc(C(=O)NC(c2ccc(Cl)cc2)c2cc(Cl)c3cccnc3c2O)cc1` (configuration not stated), the survival is 88% (inactive).
The same measure for `Cc1[nH]c2ccccc2c1C(c1ccccc1)c1ccc(Cl)s1` (configuration not stated): 0% (active).
Then `COc1cc(OC)c(NS(=O)(=O)c2cc(-c3cnc(C)o3)ccc2OC)cc1Cl`, with 67% (inactive); and `Cc1c(Cl)cccc1-c1ccc(CNc2ccc3[nH]c(=O)[nH]c3c2)o1`, with 51% (inactive).
With `COc1ccc(OC)c(CNc2ncnc3onc(C)c23)c1`, the survival was 129% (inactive).
As to `CC1CCCCN1CCCNC(=O)c1cc(Sc2cccc(Cl)c2)nc2ccccc12` (configuration not stated), the survival was 68% (inactive).
For `O=S1(=O)c2ccccc2N(Cc2ccc(Cl)cc2)c2ccccc21`, the survival was 131% (inactive).
Turning to `COc1ccc(-c2noc(-c3ccc(NCc4cccnc4)c([N+](=O)[O-])c3)n2)cc1`, the survival was 56% (inactive).
Then `CCOc1ccc(CC(=O)Nc2c(C(=O)c3ccc(F)cc3)oc3ccccc23)cc1OCC`, with 42% (active); and `CC(C)(C)OC(=O)N1CCC(c2c(C(=O)NC3CCN(Cc4ccccc4)CC3)cnn2-c2ccc(F)cc2F)CC1`, with -2% (active); and `CCCOc1ccc(CN(C(=O)c2cc(=O)c3ccc(C)cc3o2)C2CCS(=O)(=O)C2)cc1` (configuration not stated), with 36% (active).
With `O=C(CSc1nc(-c2ccc(Cl)cc2)nc2c1Cc1ccccc1O2)N1CCCCC1`, the survival was 96% (inactive).
Regarding `COc1ccc(S(=O)(=O)c2c(Nc3ccccc3F)sc(C(=O)c3cccc(OC)c3)c2N)cc1`, the survival was 97% (inactive).
Consider `CCc1ccccc1N(C)C(=O)c1cc2c(s1)-c1c(C)cccc1OC2`, for which the survival is 60% (inactive).
For `CCOC(=O)c1ccc(NC2SC(=O)N(Cc3cccc(C(=O)O)c3)C2=O)cc1` (configuration not stated), the survival was 60% (inactive).
With `Cc1ccc(-c2cc(C(=O)NCc3cnn(C)c3C)c3ccccc3n2)cc1C`, the survival is 49% (active).

Values taken from PubChem BioAssay AID463173 (ICCB-Longwood Screening Facility, Harvard Medical School, 2010).
